MOR-DOR inv ag = inverse agonist of human OPRM1-OPRD1 heterodimerization; 0.21% of 340,000 active; inhibition, % at 9.3 µM; AID 504357; cell-based MOR-DOR heterodimer luminescence, inverse agonism; in the data active = inhibition above about 22%, passing the limit was not always enough;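 note: 0% = cells with DMSO and 100% = wells without cells with DMSO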
HTR5A inv ag = HTR5A inverse agonism, opioid heterodimer counter-screen; HTR5A cell line, luminescence; 0.083% of 340,000 active; P47898; inhibition, % at 9.3 µM; AID 504634; in the data active = inhibition mostly above about 23%, no sharp cut-off; inactive = mostly below about 18%;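 note: 0% = cells with DMSO and 100% = no-cell wells with DMSO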
Target sequence (P47898 whole entry, looked up): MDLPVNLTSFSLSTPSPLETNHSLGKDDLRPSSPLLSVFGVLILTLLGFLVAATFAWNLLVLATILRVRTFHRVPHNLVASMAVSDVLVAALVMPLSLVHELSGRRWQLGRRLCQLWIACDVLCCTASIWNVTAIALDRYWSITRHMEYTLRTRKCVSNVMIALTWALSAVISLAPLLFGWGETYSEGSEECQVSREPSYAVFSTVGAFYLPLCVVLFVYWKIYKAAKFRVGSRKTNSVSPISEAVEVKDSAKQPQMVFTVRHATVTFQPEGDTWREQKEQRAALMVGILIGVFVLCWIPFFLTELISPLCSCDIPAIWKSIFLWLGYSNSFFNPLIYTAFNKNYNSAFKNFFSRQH
m5-HT2A agonist = mouse HTR2A agonism via beta-arrestin recruitment. P35363. CHO-K1 mHTR2A beta-arrestin complementation, luminescence; percent of 30 µM serotonin response. activation, % at 7.6 µM. 0.66% of 360,000 active. AID 624169;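 active = activation above a run cutoff, the mean activation of all tested compounds plus 3 SD, cut at about 14% in these data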;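 note: 0% = plate median of compound wells and 100% = 30 µM serotonin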
HGIII-sPLA2 inh = Blocks human group III sPLA2 activity | QFRET BODIPY PC-A2 liposome hydrolysis, fluorescence | inhibition, % at 12.2 µM | 0.56% of 370,000 active;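 active = inhibition above mean plus 3 SD of compounds lying within the high and low control bounds, cut at about 19% in these data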;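 note: 0% = median of test compound wells and 100% = no enzyme DMSO wells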
MOR-DOR ag = OPRM1-OPRD1 heterodimerization agonism; P35372+P41143; cells, luminescence; activation, % at 9.3 µM; 0.3% of 340,000 active; AID 504326; in the data active = activation above about 18%;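 note: 0% = vehicle-treated cells and 100% = reference agonist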
HTR5A ag ctr = HTR5A agonism, opioid heterodimer counter-screen. P47898. HTR5A agonist assay, luminescence, cell-based. activation, % at 9.3 µM. 0.61% of 340,000 active; in the data active = activation mostly above about 9.5%, no sharp cut-off; inactive = mostly below about 7.6%;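 note: 0% = cells with vehicle only and 100% = reference agonist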
MOR-DOR inv conf = OPRM1-OPRD1 heterodimer inverse agonism, confirmation. AID 504900. shares compounds with MOR-DOR inv ag. 20% of 580 active. inhibition, % at 9.3 µM. cells expressing OPRM1/OPRD1 heterodimer, luminescence; in the data active = inhibition above about 32%;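 note: 0% = cells with DMSO and 100% = wells lacking cells with DMSO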
HTR5A inv count = counter-screen for OPRM1-OPRD1 inverse agonists: human HTR5A inverse agonism; shares compounds with MOR-DOR inv ag; HTR5A-expressing cells, luminescence; inhibition, % at 9.3 µM; 580 tested, under 10 active; call rule not given here;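 note: 0% = cells with DMSO and 100% = no-cell wells with DMSO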
Active calls of the source: *; i = inactive; nt = no result given. Only some compounds are listed: those with a hit (about 2.2% of all), similar ones and a draw of the others.

SMILES | MOR-DOR inv ag | HTR5A inv ag | m5-HT2A agonist | HGIII-sPLA2 inh | MOR-DOR ag | HTR5A ag ctr | MOR-DOR inv conf | HTR5A inv count
C#CCCC(=O)Nc1sc2c(c1-c1nc3ccccc3s1)CCN(C(C)C)C2 | nt | nt | nt | -132 | nt | nt | nt | nt
O=C1C(NC(=O)N2c3ccccc3C=Cc3ccccc32)CCCCN1Cc1cccc(C(F)(F)F)c1 (stereo unspecified) | nt | nt | nt | -11 | nt | nt | nt | nt
Cc1ccc(CNC(=O)C(=O)NCC(c2ccco2)N2CCOCC2)cc1 (stereo unspecified) | 1 | 3 | 2 | -6 | 0 | 4 | nt | nt
CC(=O)Nc1ccccc1C(=O)C(=O)O | 37* | 7 | -1 | 6 | -7 | -3 | -6 | -4
COc1ccc(N=C2C(=O)Nc3c(C)cccc32)cc1 | 62* | 25 | 1 | 6 | -11 | -7 | 51* | 24
Cc1ccc(S(=O)(=O)N(CC(=O)N=Nc2c(O)[nH]c3ccccc23)c2ccc(C)c(C)c2)cc1 | 9 | 3 | -2 | -12 | -2 | 0 | nt | nt
CCOC(=O)C1(Cc2ccccc2)CCN(Cc2ccc(C(F)(F)F)cc2)CC1 | nt | nt | nt | 6 | nt | nt | nt | nt
CCOC(=O)Cn1cnc2c(cnn2-c2ccc(OC)cc2)c1=O | 13 | 6 | 3 | -2 | -3 | -2 | nt | nt
O=C(Nc1ccc(Cl)cc1)C(Cl)C(=O)c1ccccc1 (stereo unspecified) | 37* | 8 | -6 | 8 | -7 | -3 | -385 | -3
Cc1cc(C)cc(C(=O)OCCCN(C)C2CN(Cc3cn(Cc4ccccc4C(F)(F)F)nn3)S(=O)(=O)C2)c1 (stereo unspecified) | nt | nt | nt | -29 | nt | nt | nt | nt
CCOc1ccc(NC(=O)NCc2ccco2)cc1 | 13 | 12 | 0 | 2 | -3 | -4 | nt | nt
Cc1ccc(N=C2C(=O)Nc3c(C)cccc32)cc1 | 55* | 14 | 1 | 3 | -11 | -4 | 32* | 9
O=CN1Cc2[nH]c3ccccc3c2N(c2ccc(Cl)cc2)C1=O | 44* | -8 | 9 | -4 | -9 | 3 | 16 | -3
COc1ccc(C(C#N)=C2C=CC(=NO)C=C2)cc1 | 48* | -2 | 9 | -19 | -10 | 1 | -47 | -35
CC1(C)CC(=O)C2=C(C1)Nc1ccccc1NC2c1cc(Cl)ccc1O (stereo unspecified) | 42* | -5 | -3 | -1 | -8 | 2 | -428 | -12
COC(=O)[C@]12C[C@H](CC(=O)NCCc3ccccc3OC)C(=O)N(Cc3ccc(Cl)cc3Cl)C1=C[C@H](C(C)C)O[C@@H]2C1CC1 | nt | nt | nt | -14 | nt | nt | nt | nt
C=CCN(CC#Cc1ccccc1)Cc1ccc(OC)cc1 | nt | nt | nt | 6 | nt | nt | nt | nt
CC1=C(C)CC2C(C1)C(=O)c1ccc(Br)cc1S2(=O)=O (stereo unspecified) | 58* | -15 | 5 | 0 | -10 | 5 | 56* | 4
CCC(=O)Nc1cc2nn(-c3ccc(OC)cc3)nc2cc1C | -2 | 26 | 0 | 1 | 0 | -10 | nt | nt
Cc1cccc2c1NC(=O)C2=Nc1ccc(Cl)cc1 | 55* | 2 | -3 | 1 | -11 | -5 | 45* | 17
CCCN(CCC)c1nc(-c2ccccn2)nc2ccccc12 | 39* | 3 | -17 | 4 | -9 | -1 | -159 | -19
Cc1ccc2c(c1)C(=O)C(=O)N2CC(=O)Nc1ccccc1NC(=O)c1ccccn1 | 47* | 2 | -2 | 7 | -9 | -1 | i | -5
CC(=O)C(Sc1nn(C)c(=S)s1)C(=O)Nc1ccccc1 (stereo unspecified) | 72* | 16 | 6 | 7 | -16 | -11 | -266 | -38
CC1COC(=O)C(NNc2ccc(Cl)c(Cl)c2)=N1 (stereo unspecified) | 30* | -29 | 4 | 9 | -6 | 10 | 13 | 2
Cc1ccc(C2C(C(=O)c3cc4ccccc4o3)=C(O)C(=O)N2CCN2CCOCC2)o1 (stereo unspecified) | 42* | -5 | 6 | -6 | -7 | 0 | -351 | -19
SMILES | MOR-DOR inv ag | HTR5A inv ag | m5-HT2A agonist | HGIII-sPLA2 inh | MOR-DOR ag | HTR5A ag ctr | MOR-DOR inv conf | HTR5A inv count
Cc1ccccc1NC(=O)N(C)[C@H]1C[C@H]2c3[nH]c4c(-c5ccccc5)cccc4c3CCN2C[C@H]1[C@H](C)O | nt | nt | nt | -3 | nt | nt | nt | nt
COc1ccccc1OCC(=O)/C=C1/N(C)c2ccccc2C1(C)C | -13 | 12 | -6 | 1 | 3 | -5 | nt | nt
O=C(C(=O)N1CCC(CNC(=O)C2COc3ccccc3O2)CC1)c1cccs1 (stereo unspecified) | nt | nt | nt | 8 | nt | nt | nt | nt
O=C1CNCc2[nH]c3ccccc3c2N1c1ccccc1 | 0 | 7 | 3 | 0 | 0 | -3 | nt | nt
COc1ccc(Cn2ccc3ccc(-c4ccc5ccn(Cc6ccc(C#N)cc6)c5c4)cc32)cc1 | nt | nt | nt | 2 | nt | nt | nt | nt
CCC(C)c1ccc(O)c(NC(=S)NC(=O)c2cccnc2)c1 (stereo unspecified) | 47* | 19 | -16 | 2 | -9 | -7 | i | -3
CCOC(=O)CC[C@H]1CC[C@]2(CCCN(C(=O)C3CCCC3)C2)O1 | nt | nt | nt | 10 | nt | nt | nt | nt
CCN(CC)CC(C)(C)C(=O)/C=C/c1ccc(/C=C/C(=O)C(C)(C)CN(CC)CC)cc1 | 43* | 6 | 0 | -6 | -9 | -1 | -2 | 24
COc1ccccc1NCC(=O)c1ccc(C)c(C)c1 | 31* | -17 | 4 | 7 | -6 | -3 | -13 | -7
O=C(Nc1nccs1)c1ccc2ccccc2n1 | 8 | 2 | 4 | 5 | -2 | -1 | nt | nt
COC(=O)N1C[C@H](OC(=O)c2ccc(-c3ccccc3)cc2)[C@H]2C[C@@H]1c1ccccc1O2 | nt | nt | nt | 11 | nt | nt | nt | nt
C#CCN1C(C(=O)OC)CN(CCCCCC)CCS1(=O)=O (stereo unspecified) | nt | nt | nt | -7 | nt | nt | nt | nt
COC(=O)CCCC1=CC2=C(c3ccccc3)C(=O)C(C)(OC(=O)C3CCCC3)C(=O)C2=CN1C1CC1 (stereo unspecified) | -6 | -10 | -4 | 8 | 1 | -2 | nt | nt
COc1ccc(-c2nc(=S)c3c(n2Cc2cccnc2)CC(C)(C)OC3)cc1 | 33* | -23 | 0 | 3 | -7 | 1 | 42* | 5
CCOC(=O)c1ccc(-n2c(N)c(C(=O)NCC3CCCO3)sc2=S)cc1 (stereo unspecified) | 34* | -8 | -3 | 4 | -7 | -4 | i | -32
Cc1cc(-n2nc3ccccc3n2)c(O)c([N+](=O)[O-])c1 | 26* | 5 | 0 | 5 | -5 | 7 | -17 | 19
CC(=O)c1sc(NC(=O)c2ccc(F)c(S(=O)(=O)N3CCOCC3)c2)nc1C | 18 | 5 | 6 | 12 | -4 | -2 | nt | nt
CCOc1ccc(N=C2C(=O)Nc3ccc(C)c(Br)c32)cc1 | 53* | 17 | -2 | 5 | -10 | -4 | 83* | 11
O=C(N/N=C/c1cccnc1)c1ccccc1Br | 11 | -38 | -4 | -3 | -2 | 1 | nt | nt
